This note sets out measurements from PubChem BioAssay (NCATS).

Assay [1] is described as follows: Confirmation and Secondary Assay for Modulators of Hemoglobin Beta Chain Splicing at IVS2 654 locus (AID 910). Put shortly: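 HeLa cells stably carrying EGFP interrupted by mutant beta-globin IVS2-654 intron (CMV-driven) were treated with compound for 2 days at 37C; corrected splicing was scored as total peak GFP intensity per well (488 nm excitation, 500-520 nm emission).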

The nature of assay [2]: Confirmation and Secondary Assay for Modulators of Hemoglobin Beta Chain Splicing at IVS2 705 locus (AID 930).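 Further: HeLa cells stably expressing the EGFP-705 splicing reporter; GFP fluorescence per well restored by corrected splicing of the IVS2-705 intron in EGFP; series mostly up to about 46 µM.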 In a few lines: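 Read-out: total peak GFP fluorescence per well (488 nm excitation, 500-520 nm emission) by laser-scanning cytometry. Cells: HeLa EGFP-705 splicing reporter, 2 days compound exposure in Optimem/2% FCS.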

Each structure is given as a SMILES string. Activity calls are given as the source filed them. The call rests on the fitted dose curve; in most records, active means well fitted activation curve with a large enough effect; inconclusive means small, poorly fitted or top-dose-only effect; inactive means flat fitted curve, though single readings scatter.

As to `COc1ccccc1-c1ccc2ncnc(NCc3cccnc3)c2c1`, the compound was called inactive in assay [1] and in assay [2].
